Compounds with a hit are over-represented: about 6.8% of the library has one in this group of screens.
Spn MK inh – S. pneumoniae mevalonate kinase inhibition. 0.48% of 65,000 active. AID 555. inhibition, % at 10 µM. purified MK, PK/LDH-coupled NADH absorbance 340 nm;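 active means ranked among the strongest by inhibition in the single 10 µM screen, a fixed top-ranked set picked for dose follow-up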
A340 absorber – absorbance at 340 nm; 65,000 tested, under 10 active; fold change at 10 µM; compound absorbance at 340 nm, fold over control; AID 708;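 active means at 10 µM dose, initial 340 nm absorbance at least 2 fold that of control wells; inactive means change under 2 fold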;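 further: initial absorbance extrapolated from kinetic A340 decline of NADH oxidation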
PMK inhibit – inhibitors of Streptococcus pneumoniae phosphomevalonate kinase; inhibition, % at 10 µM; purified PMK, PK/LDH-coupled NADH absorbance 340 nm; AID 539; 0.49% of 65,000 active;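 active means top-ranked compounds by inhibition in the single 10 µM screen, taking a fixed number of the strongest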
NADH coupling – blocks coupling enzymes of NAD/NADH assays; coupled PK/LDH NADH assays, four targets; IC50, µM (doses to about 10 µM); 0.02% of 65,000 active;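 active means single-dose screening hits from any of four coupled enzyme assays that gave an IC50 when retested across doses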;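 further: the DPM-DC format reads NADH fluorescence rather than 340 nm absorbance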
DPM-DC inhibit – blocks S. pneumoniae diphosphomevalonate decarboxylase | 0.49% of 65,000 active | calls only at 10 µM | purified DPM-DC, PK/LDH coupled NADH fluorescence;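 active means the 320 compounds with the highest percent inhibition in the single-dose primary screen, excluding strongly autofluorescent ones, cut at about 32% in these data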;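 further: kinetic rate of NADH fluorescence loss reporting ADP formed by the decarboxylase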
Autofluor 339 – intrinsic fluorescence of library compounds, ex339/em460 – biochemical, MLSMR library, data from DPM-DC assay, artefact control, profiling panel; compound autofluorescence, ex339/em460 nm, NADH buffer; hits give high values; 1 = no-compound wells, NADH background; fluorescence fold increase at 10 µM; 5.5% of 65,000 active;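 active means at 10 µM, mean starting fluorescence two-fold or more over control wells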;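 further: signal is the first read of a kinetic run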
Large screens that a line does not name were inactive.

CCCn1c(SCC(=O)NCCc2ccccc2)nnc1-c1cccnc1	none
COc1cc2c(cc1OC)C(c1cc3cc(OC)c(OC)cc3[nH]c1=O)N(C(=O)C1CC1)CC2 (configuration not stated)	Autofluor 339 2.59
COc1ccccc1-c1nc(C#N)c(N2CCN(c3cccc(Cl)c3)CC2)o1	Autofluor 339 3.5 (not shown: DPM-DC inhibit)
O=C(CCn1cccc1)NCc1ccc2c(c1)OCO2	none
CC(=O)Nc1ccc2nc(-c3cccs3)[nH]c2c1	Autofluor 339 2.3 (not shown: DPM-DC inhibit)
COc1ccc(S(=O)(=O)NCCSCc2cccs2)cc1	none
Nc1ccc2c(C(F)(F)F)cc(=O)oc2c1	Autofluor 339 3.73 (not shown: DPM-DC inhibit)
O=C(CCCn1c(=O)c2sccc2n(Cc2cc(=O)n3ccccc3n2)c1=O)NCc1ccco1	none
Cc1c(Cc2ccccc2)c(=O)oc2c(C)c(OCc3nn[nH]n3)ccc12	Autofluor 339 3.85 (not shown: DPM-DC inhibit)
COc1ccc(C(=O)Nc2cccc3c2C(=O)NC3=O)cc1S(=O)(=O)N1CCOCC1	PMK inhibit 25
COc1ccccc1-c1cc(C(F)(F)F)nc(S(=O)(=O)CCCC(=O)NC(C)C)n1	none
O=C(NCC1CCCO1)C1CCN(S(=O)(=O)N2CCCC2)CC1 (configuration not stated)	none
Cc1ccc2c(c1)-c1cc(C)nn1C(c1ccc3c(c1)OCO3)N2 (configuration not stated)	none
COc1cc2[nH]c3c(N4CCN(c5ccccn5)CC4)ncnc3c2cc1OC	Autofluor 339 3.66 (not shown: DPM-DC inhibit)
CCCCC(=O)Nc1nn(C)c2nc3c(C)cccc3cc12	Autofluor 339 2.4
CC(C)CCn1nnnc1C(c1ccc(F)cc1)N1CCN(C(=O)c2ccco2)CC1 (configuration not stated)	PMK inhibit 26.0
Cc1cc(C)c2c(N)c(S(=O)(=O)c3ccccc3)sc2n1	none
COCC(=O)Nc1c(C(=O)Nc2cccc(OC)c2)oc2ccccc12	none
CC(C)P(=O)(Cc1cccc(C#N)c1)C(C)C	none
COc1ccc(OC)c(C(=O)C2COC(=O)C2)c1 (configuration not stated)	none
Cc1cc(C(=O)OCC(=O)c2c(N)n(C)c(=O)n(C)c2=O)c(C)n1-c1ccccc1	none
O=C(c1cc(-c2ccccc2)nc2ccccc12)N1CCOCC1	none
COc1cc(OC)c(OC)cc1CN1CCN(c2ccccc2OC)CC1	Spn MK inh 43.0
CCc1ccc2[nH]c(=O)c(CN(CCN3CCCC3)C(=O)NC3CCCCC3)cc2c1	none
Cc1ccc2[nH]c3c(c2c1)CCc1cn[nH]c1-3	none
O=C1CC(N2CCSCC2)C(=O)N1CCc1ccccc1 (configuration not stated)	none
Nc1c(S(=O)(=O)c2cccs2)c2nc3ccccc3nc2n1Cc1cccs1	Autofluor 339 3.9 (not shown: DPM-DC inhibit)
COc1ccc(-c2nnc(-c3cccs3)o2)cc1OC	Autofluor 339 2.5 (not shown: DPM-DC inhibit)
Nc1c(C(=O)NC2CCCC2)c2nc3ccccc3nc2n1/N=C/c1cccnc1	DPM-DC inhibit active, Autofluor 339 3.2
COc1cccc(C(=O)CSc2nnnn2C)c1	none
Cc1ccc(S(=O)(=O)Nc2nc3ccccc3nc2NCc2ccco2)cc1C	Autofluor 339 2.13
O=C(O)CSc1cccc2cccnc12	Autofluor 339 2.2 (not shown: DPM-DC inhibit)
CCOc1ccc(-c2nc(-c3ccccc3)no2)cc1OCC	none
COc1cccc(-n2c(=O)[nH]cc(C(=O)Nc3ccc(NC(C)=O)cc3)c2=O)c1	none
O=C(Cc1ccccc1)CC1(O)C(=O)Nc2ccccc21 (configuration not stated)	none
COc1ccccc1-n1c(CNC(=O)c2ccco2)nnc1SCC(=O)Nc1nccs1	none
CCN1CCCC1CNc1ncnc2c1[nH]c1ccc(Cl)cc12 (configuration not stated)	none
CCC(=O)Nc1nonc1-c1nc2ccccc2n1Cc1ccc(Cl)c(Cl)c1	Autofluor 339 2.22
CC(=O)c1c(C)[nH]c(C(=O)OC2CCCCC2=O)c1C (configuration not stated)	none
CC1(C)Cc2nc3oc4c(NCc5ccccc5)ncnc4c3cc2CO1	Autofluor 339 3.8 (not shown: DPM-DC inhibit)
CC(C)c1cc(NCCCN2CCOCC2)n2c(nc3ccccc32)c1C#N	Autofluor 339 2.3 (not shown: DPM-DC inhibit)
COCCN(CCOC)Cc1cc(=O)oc2cc3c(cc12)CCC3	none
COc1ccc(NC(=O)c2oc3cc(C)c(C)cc3c2C)c(OC)c1	Autofluor 339 3.8 (not shown: DPM-DC inhibit)
COC(=O)C1=C(C)NC2=C(C(=O)CCC2)C1c1ccsc1 (configuration not stated)	none
CCOc1ccc(-c2nc(C#N)c(N3CCN(CC)CC3)o2)cc1	Autofluor 339 2.4 (not shown: DPM-DC inhibit)
CN1CCN(C(c2cccc(C(F)(F)F)c2)c2nnnn2Cc2ccccc2)CC1 (configuration not stated)	none
CCCCCn1c(CN2CCN(C)CC2)nc2c1c(=O)n(C)c(=O)n2C	none
O=C1CC(c2ccc(F)cc2)Cc2nc(N3CCc4ccccc43)ncc21 (configuration not stated)	Autofluor 339 3.8 (not shown: DPM-DC inhibit)
O=C(Cn1nc(C(F)(F)F)c2c1CCCC2)Nc1ccc2c(c1)OCO2	none
CCc1nc2oc3cc(OC)ccc3c(=O)c2c(=O)n1Cc1ccco1	none
CCCCSc1nc(N)c(C#N)c(-c2cccs2)c1C#N	none
COc1ccc(C(CC(=O)NCCCN2CCOCC2)NS(=O)(=O)c2ccc(C)cc2)cc1 (configuration not stated)	none
CCCc1cc(=O)oc2cc3occ(C)c3cc12	Autofluor 339 2.23 (not shown: DPM-DC inhibit)
CC1CCc2cc(F)cc3c(=O)c(C(=O)O)cn1c23 (configuration not stated)	none
Cc1cc(=O)oc2c(N)c(O)ccc12	none
Cc1cc2occ(CC(=O)NC3=NCCS3)c2cc1C(C)C	none
COC(=O)c1cc(COc2ccc3c4c(c(=O)oc3c2)CCCC4)c(C)o1	Autofluor 339 2.18 (not shown: DPM-DC inhibit)
Cc1nn(-c2ccccc2)c2sc(C(=O)N3CCCCC3)cc12	none
CCN(CC)S(=O)(=O)c1ccc2[nH]cc(C(=O)NCCN3CCCCC3C)c(=O)c2c1 (configuration not stated)	Autofluor 339 2.97
Cn1c(=O)c2ncn(CC(=O)Nc3ccc4oc(-c5cccc6ccccc56)nc4c3)c2n(C)c1=O	Autofluor 339 3.7 (not shown: DPM-DC inhibit)
COC(=O)CSc1nc(C)c(C(C)=O)cc1C#N	none
CCCCn1c(Cl)nc2c1c(=O)n(C)c(=O)n2C	Spn MK inh 40
O=C(CCn1c(=O)c2ccccc2n(Cc2cc(=O)n3ccccc3n2)c1=O)NCc1ccco1	Autofluor 339 2.23
COC(=O)c1ccc(C(=O)OC)c(NC(=O)c2cnc3n(c2=O)CCS3)c1	Autofluor 339 2.4
CC(C)Cc1nc(N2CCN(C(=O)c3ccco3)CC2)c(C#N)c2c1CCC2	none
CCOCCCNC(=O)C1CCN(S(=O)(=O)N(CC(C)C)CC(C)C)CC1	PMK inhibit 26.0
COc1cccc(OC)c1-c1nnc(-c2cn(C)c3ccccc23)o1	Autofluor 339 3.84 (not shown: DPM-DC inhibit)
Cc1ccc2c(c1)N(CC(=O)OC(CC(C)C)C(=O)NC1CCCC1)C(=O)CO2 (configuration not stated)	none
CCOc1ccc(OCC)c(NC(=O)CN2CCN(c3cccc(C)c3)C(C)C2)c1 (configuration not stated)	Spn MK inh 42
COC(=O)c1cc2nc(-c3ccccc3)cc(C)n2n1	Autofluor 339 3.65 (not shown: DPM-DC inhibit)
c1coc(CNc2nc(N3CCCCC3)nc3ccccc23)c1	Autofluor 339 3.7 (not shown: DPM-DC inhibit)
CCS(=O)(=O)N1CCC(C(=O)NCC2CCCO2)CC1 (configuration not stated)	PMK inhibit 25

Source: PubChem (SRMLSC)
